Results on 18 molecules are retold here after PubChem BioAssay (EPA / NIEHS).

Where “and” joins values, the source holds several entries; their conditions need not be identical. Equal values may be shown once. The source holds several records for some structures; these can differ, active in one and inactive in another. Calls of active or inactive are those of the source. Rule for the calls: active = hit-call score of the fitted dose curve at least 0.9, where 1 is the maximum; inactive = score below 0.9.

Read-out in experiment [1]: Interleukin-6 (IL6), IL6 (gene 3569)
Kind of experiment: BSK_CASM3C_IL6: BioMAP Diversity Plus: CASM3C Assay for Interleukin-6 (IL6) Biomarker Activity for (AID 2283040). To be noted: primary human coronary artery smooth muscle cells; actives raise or lower the signal.

Read-out in experiment [2]: Tissue plasminogen activator (tPA), PLAT (gene 5327)
Kind of experiment: BSK_BE3C_tPA: BioMAP Diversity Plus: BE3C Assay for Tissue plasminogen activator (tPA) Biomarker Activity (AID 2283041).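 For outcome: tPA level quantified by ELISA one day after compound addition.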 To be noted: primary human bronchial epithelial cells; actives raise or lower the signal. In short, it runs like this: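 Primary human lung bronchial epithelial cultures receive test chemical; after 24 h, tPA is quantified by ELISA, and gain or loss of signal is fitted bidirectionally relative to DMSO baseline.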

Read-out in experiment [3]: Interleukin-8 (IL8), CXCL8 (gene 3576)
In words: BSK_CASM3C_IL8: BioMAP Diversity Plus: CASM3C Assay for Interleukin-8 (IL8) Biomarker Activity (AID 2283042).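 Note: IL-8 protein level quantified by ELISA.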 The note with it: primary human coronary artery smooth muscle cells; actives raise or lower the signal.

Read-out in experiment [4]: Human Leukocyte Antigen - DR isotype (HLADR), HLA-DRA (gene 3122)
In words: BSK_CASM3C_HLADR: BioMAP Diversity Plus: CASM3C Assay for Human Leukocyte Antigen - DR isotype (HLADR) Biomarker Activity (AID 2283043).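 Note: cell-surface HLA-DR protein level quantified by ELISA.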 To be noted: primary human coronary artery smooth muscle cells; actives raise or lower the signal.

Read-out in experiment [5]: Macrophage colony-stimulating factor (MCSF), CSF1 (gene 1435)
Kind of experiment: BSK_CASM3C_MCSF: BioMAP Diversity Plus: CASM3C Assay for Macrophage colony-stimulating factor (MCSF) Biomarker Activity (AID 2283044).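 Note: M-CSF protein amount quantified by ELISA after 24 h exposure.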 The note with it: primary human coronary artery smooth muscle cells; actives raise or lower the signal.

Read-out in experiment [6]: Low-density lipoprotein receptor (LDLR), LDLR (gene 3949)
In words: BSK_CASM3C_LDLR: BioMAP Diversity Plus: CASM3C Assay for Low-density lipoprotein receptor (LDLR) Biomarker Activity (AID 2283045).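 Note: LDLR protein level on the cell surface quantified by ELISA.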 The note with it: primary human coronary artery smooth muscle cells; actives raise or lower the signal.

Read-out in experiment [7]: Monocyte Chemoattractant Protein-1 (MCP1), CCL2 (gene 6347)
Kind of experiment: BSK_CASM3C_MCP1: BioMAP Diversity Plus: CASM3C Assay for Monocyte Chemoattractant Protein-1 (MCP1) Biomarker Activity (AID 2283046).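 Note: MCP-1 level quantified by ELISA 24 h after dosing.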 The note with it: primary human coronary artery smooth muscle cells; actives raise or lower the signal.

The nature of experiment [8]: BSK_CASM3C_Proliferation: Cell Proliferation Assessment in the BioMAP Diversity Plus: CASM3C Assay (AID 2283047).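 Note: sulforhodamine B total protein stain as relative cell number at 560 nm; sub-confluent cells exposed 48 h before staining; fitted both ways against DMSO so gain or loss of cell number.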 The note with it: primary human coronary artery smooth muscle cells.
Read-out in experiment [9]: Monokine induced gamma interferon (MIG), CXCL9 (gene 4283)
In words: BSK_CASM3C_MIG: BioMAP Diversity Plus: CASM3C Assay for Monokine induced gamma interferon (MIG) Biomarker Activity (AID 2283048).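 Note: MIG protein level measured by ELISA.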 To be noted: primary human coronary artery smooth muscle cells; actives raise or lower the signal.

Read-out in experiment [10]: serum amyloid A (SAA), SAA1 (gene 6288)
In words: BSK_CASM3C_SAA: BioMAP Diversity Plus: CASM3C Assay for serum amyloid A (SAA) Biomarker Activity (AID 2283049).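 Note: SAA protein level quantified by ELISA.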 To be noted: primary human coronary artery smooth muscle cells; actives raise or lower the signal.

Regarding `C[N+]1(C)CCCCC1`, the outcome in experiment [1], in [2], in experiment [3], in experiment [4], in experiment [5] and in experiment [6] was inactive. In addition, the outcome in experiment [7], in experiment [8], in [9] and in experiment [10] was inactive.
As usually defined, the AC50 is the concentration at which the activity in the assay is half-maximal. `CSc1nnc(C(C)(C)C)c(=O)n1N`: the result in [1], in experiment [2], in experiment [3], in experiment [4], in experiment [5] and in [7] was inactive. In addition, the result in experiment [8], in experiment [9] and in experiment [10] was inactive. In addition, the concentration at half-maximal activity (AC50) in experiment [6] is 4.43 µM (active).
For `CNC(=O)Oc1cccc2c1OC(C)(C)O2`, the outcome in [1], in experiment [2], in experiment [3], in [4], in experiment [5] and in experiment [6] was inactive. Besides, the outcome in experiment [7], in [8], in experiment [9] and in experiment [10] was inactive.
Take `C#CCC1=C(C)C(OC(=O)C2C(C=C(C)C)C2(C)C)CC1=O` (stereo not given): the outcome in experiment [1], in experiment [2], in experiment [3], in experiment [4], in experiment [5] and in [6] was inactive. For the same molecule, the result in experiment [7], in experiment [9] and in experiment [10] was inactive. Also, in experiment [8], the AC50 is 26.8 µM (active).
With `O=[N+]([O-])c1cc(C(F)(F)F)c(Cl)c([N+](=O)[O-])c1Nc1ncc(C(F)(F)F)cc1Cl`, the half-maximal activity concentration (AC50) in experiment [1] is 3.6 µM (active); in experiment [2] it was 20 µM (active); in [3], 4.49 µM (active) and 10.8 µM (active); in [4] it was 2.16 µM (active) and 10 µM (active); in [5], 1.72 µM (active) and 6.05 µM (active); in [7], 4.23 µM (active) and 9.83 µM (active). The half-maximal activity concentration (AC50) in experiment [8] is 2.28 µM (active) and 1.22 µM (active); in experiment [9] it was 3.98 µM (active) and 8.05 µM (active); in experiment [10], 3.5 µM (active) and 6.78 µM (active). In addition, the outcome in experiment [1] and in experiment [6] was inactive.
For `CCC(=O)Nc1ccc(Cl)c(Cl)c1`, the outcome in experiment [1], in experiment [2], in experiment [3], in [4], in experiment [5] and in experiment [6] was inactive. Moreover, the outcome in [7], in [8] and in [9] was inactive.
Take `CCOP(=S)(OCC)Oc1ccc([N+](=O)[O-])cc1`: the result in experiment [1], in experiment [2], in [3], in experiment [4], in experiment [5] and in experiment [6] was inactive. Further, the outcome in experiment [7], in [8], in [9] and in [10] was inactive.
Consider `CCc1cccc(CC)c1N(COC)C(=O)CCl`, for which the outcome in experiment [1], in [2], in [3], in experiment [4], in experiment [5] and in [6] was inactive. Also, the result in [7], in experiment [8], in experiment [9] and in experiment [10] was inactive.
As to `CCCOCC(=Nc1ccc(Cl)cc1C(F)(F)F)n1ccnc1`, the outcome in experiment [1], in [3], in [4], in [5], in experiment [6] and in [10] was inactive. Moreover, the AC50 was 32.8 µM (active) in experiment [2], 26 µM (active) in experiment [7], 32.7 µM (active) in [8] and 20 µM (active) in [9].
As to `COP(=O)(OC)C(O)C(Cl)(Cl)Cl` (stereo not given), the result in [1], in experiment [2], in experiment [3], in [4], in experiment [5] and in [6] was inactive. For the same molecule, the outcome in experiment [7], in [9] and in experiment [10] was inactive. In experiment [8], the AC50 is 20 µM (active).
Take `CCOP(=O)(NC(C)C)Oc1ccc(SC)c(C)c1` (stereo not given): the outcome in [1], in experiment [2], in experiment [3], in experiment [4], in experiment [5] and in experiment [6] was inactive. Besides, the result in experiment [7], in [8], in experiment [9] and in experiment [10] was inactive.
With `CCc1cnc(C2=NC(C)(C(C)C)C(=O)N2)c(C(=O)O)c1` (stereo not given), the result in [1], in experiment [2], in experiment [3], in [4], in experiment [5] and in experiment [6] was inactive. Also, the result in [7], in experiment [8], in experiment [9] and in experiment [10] was inactive.
Regarding `CCOP(=O)(SC(C)CC)N1CCSC1=O` (stereo not given), the outcome in [1], in [2], in experiment [3], in experiment [4], in [5] and in [6] was inactive. Moreover, the result in experiment [7], in experiment [8], in [9] and in experiment [10] was inactive.
Regarding `COc1cc(OC)nc(Sc2cccc(Cl)c2C(=O)O)n1`, the outcome in experiment [1], in experiment [2], in [3], in [4], in [5] and in experiment [6] was inactive. The outcome in experiment [7], in experiment [8], in [9] and in [10] was inactive.
Consider `O=c1ccc(=O)[nH][nH]1`, for which the result in experiment [1], in [2], in [3], in experiment [4], in [5] and in experiment [6] was inactive. Moreover, the result in experiment [7], in experiment [8], in [9] and in experiment [10] was inactive.
With `CNc1cnn(-c2cccc(C(F)(F)F)c2)c(=O)c1Cl`, the outcome in [1], in experiment [2], in [3], in experiment [4], in [5] and in experiment [6] was inactive. Further, the result in [7], in [8], in [9] and in [10] was inactive.
Take `CSc1nc(NC(C)C)nc(NC(C)C)n1`: the result in experiment [1], in [2], in experiment [3], in experiment [4], in experiment [5] and in experiment [6] was inactive. The result in experiment [7], in [8], in [9] and in [10] was inactive.
As to `CC(C)N(C(=O)SCC(Cl)=C(Cl)Cl)C(C)C`, the result in experiment [1], in experiment [2], in [3], in [4], in [6] and in experiment [7] was inactive. Further, the result in [9] and in experiment [10] was inactive. Further, the AC50 in experiment [5] is 34.4 µM (active); in experiment [8], 37.1 µM (active).
